Wnt act – Wnt/beta-catenin pathway activation; Wnt/beta-catenin reporter cell assay, activator, plate reader; activation, % at 9.35 µM; actives 1.2% (n = 300,000); AID 743398; in the data active = activation above about 30%, passing the limit was not always enough; inconclusive = no clear call, values can overlap the other calls
HSF1 inh – HSF1 inhibition. actives 0.77% (n = 300,000). activity change, negative = inhibition, % at 7.5 µM (by protocol). AID 2098. NIH3T3-HGL HSE-luciferase, MG132-induced, luminescence 8 h; stronger effect = lower value;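 active = more than half of replicate wells show activity change below -50%, luminescence cut by over half; inconclusive = some wells, but at most half, below -50%; inactive = no replicate well below -50%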;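 note: luciferase reports HSF-1 transcriptional activity via heat shock element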
MITF act – increases MITF-driven TRPM1 promoter luciferase signal; AID 588334; actives 0.75% (n = 300,000); activation, % at 12.5 µM; SK-MEL-5 TRPM1-promoter luciferase, 24 h; % of positive control, neutral wells = 0;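 active = mean activation of at least 80% with every replicate also reaching 80%; inconclusive = mean reaches 80% but some replicate falls short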
esBAF inh – blocks esBAF chromatin remodeling in mouse ES cells; AID 602393; reporter increase, % at 12.5 µM; actives 2% (n = 350,000); Bmi1-luciferase knock-in reporter, 24 h; 100% = twice the neutral-well signal; in the data active = activation above about 40%; inconclusive = no clear call, values can overlap the other calls;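 note: a rise in the Bmi1 reporter signal indicates esBAF inhibition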
SMARCA2 act – increases SMARCA2 function in MMTV reporter cells. MG213 cells, MMTV-luciferase reporter, dexamethasone, overnight. activation, % at 9.1 µM. actives 1% (n = 370,000). AID 652017; in the data active = activation above about 7.8%
HSF1 activator – increases HSF-1 driven luciferase reporter signal; NIH3T3-HGL HSF-1 luciferase reporter, MG132, 8 h; 100% = twice DMSO control signal; activation, % at 9 µM; actives 1.7% (n = 300,000); AID 504408;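 active = mean replicate activation of at least 50% with a set share of replicates each reaching 50%; inconclusive = only one of those two conditions met; inactive = mean below 50% and too few replicates reaching it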
A number is an active result; 0 = inactive; ? = inconclusive; - = no result given; ! = a repeat was not active. A selection: hits, their analogues and other compounds. The true share with any hit is near 4.3%.

SMILES	Wnt act	HSF1 inh	MITF act	esBAF inh	SMARCA2 act	HSF1 activator
O=C(C[C@H]1C[C@H]2c3cc(NS(=O)(=O)c4ccc(F)cc4)ccc3O[C@H]2[C@@H](CO)O1)NCC(F)(F)F	-	-	-	0	-	-
COc1ccc(N(C(=O)c2ccco2)C(C(=O)NC2CCCC2)c2cccs2)cc1OC (stereo not given)	-	0	-	0	0	0
COc1ccc(S(=O)(=O)N(C)C[C@@H]2Oc3c(NS(=O)(=O)c4ccc(C)cc4)cccc3C(=O)N([C@H](C)CO)C[C@@H]2C)cc1	-	-	-	0	-	-
Cc1cccc(NC(=O)c2nc[nH]c2C(=O)NCCCNC(=O)c2[nH]cnc2C(=O)Nc2cccc(C)c2)c1	0	-	0	0	0	-
CCOC(=O)c1[nH]c(C)c(C(=O)OC)c1C	0	0	0	0	0	0
O=C(CSc1nc2ccccc2c(=O)n1NC(=O)c1ccccc1)c1ccc(Cl)cc1	32	0	0	0	0	0
CCN(CC)CCNc1nc2ccccc2n1C	0	0	0	0	0	57
C[C@H](CO)N1C[C@H](C)[C@@H](CN(C)C(=O)Nc2ccc3c(c2)OCO3)Oc2c(NS(=O)(=O)c3ccccc3)cccc2C1=O	0	-	0	0	0	-
Cc1ccc(CCNC(=O)C2CCN(S(=O)(=O)c3ccc4c(c3)NC(=O)CO4)CC2)cc1	0	0	0	0	0	68
C[C@H](CO)N1C[C@H](C)[C@@H](CN(C)C)Oc2ccc(NC(=O)CCCCCC(=O)Nc3ccccc3N)cc2C1=O	-	-	-	0	-	-
CCNC(=O)C[C@@H]1CC[C@H]2[C@H](COc3ccc(NC(=O)Nc4ccc(Cl)cc4)cc3C(=O)N2C)O1	-	-	-	0	-	-
Cn1c(-c2cc3ccc(OC(=O)C(C)(C)C)cc3oc2=O)nc2ccccc21	34	0	0	0	0	58
C[C@@H]1CN([C@H](C)CO)C(=O)Cc2cc(NC(=O)C3CCCCC3)ccc2O[C@H]1CN(C)C(=O)Nc1ccc2c(c1)OCO2	-	-	-	52	-	-
C[C@@H]1CN([C@@H](C)CO)C(=O)Cc2cc(NS(=O)(=O)c3cccs3)ccc2O[C@H]1CN(C)C(=O)Nc1ccc(F)cc1	-	-	-	0	-	-
C=CCOCCN(CCOCC=C)C1=NS(=O)(=O)c2ccccc21	0	-92	0	-	0	0
CCCNC(=O)C[C@H]1C[C@@H]2c3cc(NS(C)(=O)=O)ccc3O[C@@H]2[C@H](CO)O1	-	-	-	0	-	-
CC1(C)Cc2c(cnn2-c2ccc(F)cc2)C(NC(=O)C2=NNC(=O)CC2)C1 (stereo not given)	0	0	0	51.9	0	0
Cn1nnc2cc(NC(=O)Nc3cccc(Cl)c3)ccc21	0	0	93.3	?	0	0
CN1C(=O)c2cc(NC(=O)c3ccc(F)c(F)c3)ccc2OC[C@H]2O[C@@H](CC(=O)N[C@@H]3CCN(Cc4ccccc4)C3)CC[C@H]21	-	-	-	0	-	-
COc1ccc(C(=O)Nc2ccc3c(c2)C(=O)N(C)C[C@H](OC)[C@@H](C)CN[C@H](C)CO3)cc1	-	-	-	0	-	-
C[C@@H]1CCCCO[C@H](CN(C)S(=O)(=O)c2ccccc2)[C@@H](C)CN([C@H](C)CO)C(=O)c2cc(NS(=O)(=O)c3cn(C)cn3)ccc2O1	-	-	-	0	-	-
COc1cccc(NC(=O)N2C[C@@H](O)COC[C@@H]3O[C@H](CC(=O)N(C)C)CC[C@H]32)c1	-	-	-	0	-	-
CCOc1ccc(-c2c(C(=O)N/N=C/c3ccccc3)nnn2-c2nonc2N)cc1	33.5	0	-	0	0	0
Cn1cnc2cc(NC(=O)COc3ccccc3)ccc21	0	0	0	43	0	0
CCOC(=O)c1c(C)[nH]c(C)c1S(=O)(=O)N1CCCCC1	0	0	0	0	0	57
SMILES	Wnt act	HSF1 inh	MITF act	esBAF inh	SMARCA2 act	HSF1 activator
Cn1cccc1-c1nc2ccc(NC(=O)c3cccs3)cc2[nH]1	0	0	0	64	0	0
Cc1cc(C(F)(F)Cl)n2ncc(-c3ccccn3)c2n1	0	0	0	61	0	0
CCOc1cc(N2CCOCC2)c(OCC)cc1NC(=O)COc1ncnc2ccccc12	0	0	0	0	0	0
COc1ccccc1C(=O)NCC(=O)OCC(=O)c1cccc2ccccc12	0	0	0	0	0	60.3
Cn1cnc2cc(NC(=O)c3ccc(Cl)cc3)ccc21	0	0	0	54	0	0
CCN(CC)C(=O)CSc1nc2c(sc(=S)n2-c2ccccc2)c(=O)n1Cc1ccco1	-	0	0	0	0	67
O=C(C[C@@H]1CC[C@@H]2[C@H](COC[C@@H](O)CN2C(=O)Nc2ccc(C(F)(F)F)cc2)O1)NCCc1ccncc1	-	-	-	0	-	-
COc1ccc(C(=O)CSc2ncnc3nc[nH]c23)cc1	0	0	-	-	0	0
Cc1ccc(S(=O)(=O)Nc2cccc3c2O[C@@H](CN(C)C(=O)Nc2ccc4c(c2)OCO4)[C@H](C)CN([C@@H](C)CO)C3=O)cc1	0	-	0	60!	0	-
c1ccc(-c2csc(-c3ccncc3)n2)cc1	0	0	0	0	0	0
CCOc1cc(N2CCOCC2)c(OCC)cc1NC(=O)c1cc(-c2ccco2)nc2ccccc12	0	-77	0	0	0	0
C=CCNC(=O)c1ccccc1NC(=O)Nc1ccccc1	0	0	0	0	7.8	0
COc1ccc(C2N(C(=O)CN3CCCC3)CCCN2S(=O)(=O)c2ccccc2)cc1 (stereo not given)	0	0	0	0	0	105
CCOC(=O)c1ccc2nc(NC(C)=O)sc2c1	45.7	0	0	47.2	0	?
CCOC(=O)c1cc(-c2ccc(OC)cc2)n[nH]1	0	0	-	70	0	0
COc1ccc(CCNC(=O)C(=O)NCc2ccccn2)cc1	37	0	0	0	0	0
C[C@@H]1CN([C@H](C)CO)C(=O)c2cccc(NC(=O)Nc3ccc4c(c3)OCO4)c2O[C@H]1CN(C)S(=O)(=O)c1cccs1	-	-	-	47	-	-
C[C@@H]1CN([C@@H](C)CO)C(=O)CCCn2cc(nn2)CO[C@@H]1CN(C)Cc1ccc(O)cc1	-	-	-	0	-	-
CCN(C(=O)C1=COCCO1)c1nc2c(C)cccc2s1	0	0	0	48.0	0	0
COc1ccccc1C(=O)Nc1nc2cc3c(cc2s1)OCO3	0	0	0	57	0	54
CCOC(=O)c1cnn(-c2ccccc2)c1-c1ccccc1	-	0	0	0	0	0
COc1ccc(NC(=O)N(C)C[C@@H]2Oc3c(NC(=O)C4CCOCC4)cccc3C(=O)N([C@H](C)CO)C[C@H]2C)cc1	-	-	-	0	-	-
CNC[C@@H]1Oc2ncc(-c3ccc(OC)cc3)cc2C(=O)N([C@@H](C)CO)C[C@H]1C	-	-	-	0	-	-
C[C@H](CO)N1C[C@H](C)[C@H](CN(C)Cc2ccc(C(F)(F)F)cc2)OCCCC[C@H](C)Oc2ccc(NC(=O)c3ccccc3)cc2C1=O	-	-	-	0	-	-
CCOC(=O)NC(=O)COC(=O)CCCSc1nc2ccccc2s1	0	0	0	-	0	0
SMILES	Wnt act	HSF1 inh	MITF act	esBAF inh	SMARCA2 act	HSF1 activator
Cc1cc(C)c(C#N)c(SCc2ccc([N+](=O)[O-])cc2)n1	0	0	0	-	0	53
S=C(NCCc1ccccc1)N1CCCC1	0	0	0	-	0	0
O=C(Cc1ccccc1)Nc1ccc(NC(=O)c2ccccc2)nc1	0	0	0	56	0	0
COc1ccc(NC(=O)N(C)C[C@H]2OCCCC[C@@H](C)Oc3ccc(NC(=O)CCCN(C)C)cc3C(=O)N([C@H](C)CO)C[C@H]2C)cc1	-	-	-	0	-	-
Cc1ccc(N(Cc2cc3ccc(C)cc3[nH]c2=O)C(=O)c2cccs2)cc1	-	-85	-	-	-	0
C[C@H](CO)N1C[C@H](C)[C@H](CN(C)C(=O)NC2CCCCC2)Oc2ccc(NC(=O)CCCN(C)C)cc2C1=O	-	-	-	0	-	-
Cc1cc(NC(=O)c2ccno2)no1	0	0	0	0	0	0
COC(=O)C(=Cc1ccc(OCc2ccc([N+](=O)[O-])cc2)c(OC)c1)C(=O)OC	-	0	0	74	0	278
O=C(OCC(=O)c1cccc2ccccc12)c1ccc(CO)cc1	0	0	136.7	-	0	?
